This is an account of results in PubChem BioAssay (EPA / NIEHS).

Records with an inconclusive call do not appear. Calls of active or inactive are those of the source. The calls were made as follows: active = hit-call score of the fitted dose curve at least 0.9, where 1 is the maximum; inconclusive = response in the unintended direction; inactive = score below 0.9.

The assay in a line: ATG_M_19_TRANS: Attagene TRANS-FACTORIAL HepG2 Assay for M19 Transcription Factor (Internal Marker) (AID 2282974). The conditions noted are these: HepG2 Attagene TRANS-FACTORIAL M19 internal marker reporter. As for the experimental part:
ATG_TRANS is a cell-based, multiplexed-readout assay that uses HepG2, a human liver cell line, with measurements taken at 24 hours after chemical dosing in a 24-well plate.ATG_M_19_TRANS is one of 30 assay component(s) measured or calculated from the ATG_TRANS assay. It is designed to make measurements of mRNA induction, a form of inducible reporter, as detected with fluorescence intensity signals by Reverse transcription polymerase chain reaction (RT-PCR) and Capillary electrophoresis technology.Data from the assay component ATG_M_19_TRANS was analyzed into 1 assay endpoint. This assay endpoint, ATG_M_19_TRANS, was analyzed in the positive analysis fitting direction relative to DMSO as the negative control and baseline of activity. Using a type of inducible reporter, measures of mRNA for gain-of-signal activity can be used to understand the background control at the transcription factor-level as they relate to the gene . Furthermore, this assay endpoint can be referred to as a secondary readout, because this assay has produced multiple assay endpoints where this one serves a background control function. To generalize the intended target to other relatable targets, this assay endpoint is annotated to the background measurement intended target family, where the subfamily is internal marker.
Human liver HepG2 cells are transiently transfected with multiple reporter transcription units (MRTUs) in 6-well plates using FuGene 6 reagent (Roche; 3 ml FuGene/1 mg DNA). The MRTU constructs are regulated by a cis-regulating element (promoter). […] A major difference between the CIS and TRANS system is that in CIS activities of endogenous TFs are measured, whereas the TRANS assay evaluates changes in activities of exogenous, chimeric NR-Gal4 proteins. […] At the end of 24 hour incubation, total RNA was isolated using TriZol reagent (Invitrogen). The isolated RNA is then reverse-transcribed using oligo(dT) primer and Mo-MLV reverse transcriptase (Invitrogen) with DNAse I (Ambion) treatment for 30 min. The one-tenth of the produced cDNA was amplified by PCR using Taq DNA polymerase (Invitrogen) and two reporter sequence-specific primers. The PCR products were fluorescently labeled by primer extension with 6-arboxyfluorescein (6-FAM) 5'-labeled reporter sequence-specific primer (2 min at 95 C, 20 s at 68 C and 10 min at 72 C) and these products were digested with 5U of HpaI (New England Biolabs) for 2h at 37 C. The fragments were purified using Qiaquick PCR columns (Qiagen), analyzed on an ABI 3130xL genetic analyzer (Applied Biosystems) with peak positions identified by using a set of X-rhodamine (ROX)-labeled MapMarker1000 molecular weight standards (BioVentures). The raw capillary electrophoresis data was processed using Attagraph software (Attagene).
As to `O=C(O)CCC(F)(F)C(F)(F)C(F)(F)C(F)(F)C(F)(F)C(F)(F)F`, the result was inactive. For `FC(OC(F)(F)C(F)(F)C(F)(F)F)C(F)(F)F` (stereo not given) the value was “inactive”. To `COC(=O)CC(C(C)=O)C(=O)OC` (stereo not given) belongs “inactive”; to `CCCCCCCCCCCCCCCC(=O)OC`, “inactive”.

Turning to `FC(F)(F)C1(F)C(F)(F)C(F)(F)C(F)(F)C1(F)F`, the compound was classed as inactive. For `NCc1cccc(CN)c1` the value was “inactive”; for `O=C(O)C(F)(F)OC(F)(F)C(F)(F)OC(F)(F)C(F)(F)OC(F)(F)C(F)(F)C(F)(F)C(F)(F)F`, “inactive”.

With `CCC(=O)C=Cc1ccc(OC)cc1`, the result was inactive. For `Nc1cc(Cl)c(-c2cc(Cl)c(N)cc2Cl)cc1Cl` the value was “inactive”; for `Nc1ccc(O)c(C(=O)O)c1`, “inactive”; for `O=c1cc(-c2ccccc2)oc2ccc3ccccc3c12`, “inactive”. To `O=C(Nc1cccc([N+](=O)[O-])c1)c1cc2ccccc2cc1O` belongs “inactive”; to `Brc1cc(Br)c(Oc2c(Br)cc(Br)c(Br)c2Br)cc1Br`, “inactive”; to `O=C(O)C(=O)O`, “inactive”. To `O=C(F)C(F)(F)C(F)(F)C(F)(F)C(F)F` belongs “inactive”; to `CCCCCCCCCCCCOC(=O)c1cc(O)c(O)c(O)c1`, “inactive”. Turning to `CC(C)(C)c1ccc(O)c(O)c1`, the outcome was inactive.

In the case of `CC(=O)Nc1ccc(S(N)(=O)=O)cc1`, the compound was classed as inactive. For `C=CC(=O)OCCC(F)(F)C(F)(F)C(F)(F)C(F)(F)C(F)(F)C(F)(F)C(F)(F)C(F)(F)F` the value was “inactive”. To `CCc1cccc(CC)c1NC(=O)C(=O)O` belongs “inactive”; to `O=C(OC(=O)C(F)(F)C(F)(F)F)C(F)(F)C(F)(F)F`, “inactive”; to `CCCCCCCCC(C)=O`, “inactive”.

Take `O=C1OC(=O)C(F)(F)C1(F)F`: the compound was classed as inactive. To `O=C(CC(=O)C(F)(F)C(F)(F)C(F)(F)F)c1cccs1` belongs “inactive”. To `C=CC(C)(CCC=C(C)C)OC(C)=O` (stereo not given) belongs “inactive”; to `Cc1cc(Cc2cc(C)cc(C(C)(C)C)c2O)c(O)c(C(C)(C)C)c1`, “inactive”; to `CC(C)(c1ccc(Oc2ccc(N)cc2)cc1)c1ccc(Oc2ccc(N)cc2)cc1`, “inactive”. For `Cc1ccc2ccc3ccc(C)cc3c2c1` the value was “inactive”; for `Cn1sccc1=O`, “inactive”.

Turning to `FC(F)=C(F)C(F)(F)C(F)(F)C(F)(F)C(F)F`, the outcome was inactive.

Regarding `C=C(c1ccc(C(=O)O)cc1)c1cc2c(cc1C)C(C)(C)CCC2(C)C`, the outcome was inactive. To `CCOC=C(C(=O)OCC)C(=O)OCC` belongs “inactive”; to `CCCCC(CC)C(=O)OCCOCCOCCOCCOC(=O)C(CC)CCCC` (stereo not given), “inactive”.

For the compound `CCCCc1ccc2ccccc2c1S(=O)(=O)O`, the compound was called inactive. For `CCOC(C)=O` the value was “inactive”. For the compound `CC(=O)CC(C)C`, the compound was classed as inactive.

Consider `COC(=O)C(F)(F)C(F)(F)C(F)(F)F`, for which the call was inactive. To `Cc1cc(=O)oc2cc(O)ccc12` belongs “inactive”; to `OCC(CO)(CBr)CBr`, “inactive”; to `FC(F)(F)C(F)(F)C(F)(F)Br`, “inactive”.
